Assay results taken from PubChem BioAssay (NCATS).
Inconclusive results are not listed. The source made the active and inactive calls. Calls follow the shape of the dose curve; as a rule, active = well fitted inhibition curve with a large enough effect; inconclusive = small, poorly fitted or top-dose-only effect; inactive = no such curve, though single readings can be large or run the other way.

Test: qHTS Screen of the MIPE 4.0 Collection Against Ewings Sarcoma (EW8) (AID 1259255); also: nearly all actives have a fitted effect of over 35% in size;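 as to viability: 100% = DMSO-treated cells and 0% = medium-only wells without cells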
Details: EW8 Ewing sarcoma viability, CellTiter-Glo, 48 h; series mostly up to 45.8 µM; viability: at the top concentration
From the text: There is a large unmet medical need for treatments for Ewing sarcoma, a pediatric sarcoma. We sought to identify compounds that inhibited Ewing sarcoma cells in vitro with the goal to then test promising drugs in two drug combinations in vitro to look for synergistic drug combinations. Promising combinations would then proceed to additional validation, including in vivo testing.
Using the NCATS developed oncology compound library called the Mechanism of Interrogation Plate (MIPE), four Ewing sarcoma cell lines were evaluated (TC32, TC71, RDES, EW8). Compounds, in a 12-point titration series, were incubated with cells for 48 hours and the read out was cell viability (CellTiter-Glo from Promega). These initial experiments were used to select appropriate concentrations of each single agent for subsequent two-drug matrix combinations such that the concentrations in the matrices would span both activity and non-activity.
Cells, in the log phase of growth, were seeded in 5 uL of RPMI plus 5% FBS, […] L-glutamine, 100 U/ml penicillin and 100 ug/ml streptomycin into 1536-well solid-bottom white tissue culture treated Greiner Bio One Plates (789173-F) using a MultiDrop Combi (Thermofisher Scientific) dispenser and a small sterile cassette. One column was media alone to be used as a :"no cells" control. The plates were then covered with sterilized stainless steel gasketed lids from Kalypsys. After allowing cells to attach for 4 hours, 23 nL of test compound or control (negative control DMSO and positive control 9.2 uM Bortezomib-final) were added from a 1536-well polypropylene compound source plate to each well using a 1536 head pin tool from Kalypsys. Cells were then incubated for 48 hours at 37C, 95% relative humidity and 5% CO2. After 48 hours, plates were removed from the incubator and 3 uL of CellTiter-Glo (Promega) was added using an Aurora Flying Reagent Dispenser Bioraptor. Plates were incubated at room temperature for 10 minutes prior to reading the luminescence on the Viewlux (PerkinElmer). The relative luciferase units are used to calculate the percent activity using the activity of DMSO in the cells and no cells columns for normalization of no inhibition and full inhibition respectively.
Potency is read from the fitted curve at half-maximal effect.

Compound | viability | Potency
CCN(CC)CC#CCOC(=O)C(O)(c1ccccc1)C1CCCCC1 (stereo not given) | 96.4% (inactive) | 
C#CCN[C@@H]1CCc2ccccc21 | 103% (inactive) | 
COc1ccc2c(c1)c(CC(=O)OCC(=O)O)c(C)n2C(=O)c1ccc(Cl)cc1 | 107% (inactive) | 
CCOC(=O)[C@H](CCc1ccccc1)N[C@H]1CCc2ccccc2N(CC(=O)O)C1=O |  | 23.5 µM (active)
CCOCC(O)COc1ccc(NC(=O)CC[S+](C)C)cc1 (stereo not given) | 118% (inactive) | 
CNS(=O)(=O)Cc1ccc2[nH]cc(CCN(C)C)c2c1 | 114% (inactive) | 
O=C(NCC1CN(c2ccc(N3CCOCC3=O)cc2)C(=O)O1)c1ccc(Cl)s1 (stereo not given) | 91% (inactive) | 
CCn1cc(C(=O)O)c(=O)c2cc(F)c(N3CCNCC3)nc21 | 109% (inactive) | 
COc1cccc(N(C)C(=S)Oc2ccc3c(c2)CCCC3)n1 | 101% (inactive) | 
Cc1ncc([N+](=O)[O-])n1CCO | 117% (inactive) | 
S=P(N1CC1)(N1CC1)N1CC1 |  | 6.62 µM (active)
CO[C@@H]1[C@@H](OC(N)=O)[C@@H](O)[C@H](Oc2ccc3c(O)c(NC(=O)c4ccc(O)c(CC=C(C)C)c4)c(=O)oc3c2C)OC1(C)C |  | 2.09 µM (active)
Cc1nnc(C(=O)NC(C)(C)c2nc(C(=O)NCc3ccc(F)cc3)c(O)c(=O)n2C)o1 | 114% (inactive) | 
CCCCOc1ccc(CC(=O)NO)cc1 |  | 10.5 µM (active)
NCCCC(O)(P(=O)(O)O)P(=O)(O)O | 100% (inactive) | 
CCOc1cc(N)c(Cl)cc1C(=O)NCC1CN(Cc2ccc(F)cc2)CCO1 (stereo not given) | 96.5% (inactive) | 
CNCC[C@H](Oc1cccc2ccccc12)c1cccs1 |  | 7.43 µM (active)
CCOC(=O)c1ccc(OC(=O)CCCCCN=C(N)N)cc1 | 121% (inactive) | 
CC(C(=O)O)c1ccc2c(c1)CC(=O)c1ccccc1S2 (stereo not given) | 115% (inactive) | 
O=C(O)C1CCCN(CCC=C(c2ccccc2)c2ccccc2)C1 (stereo not given) |  | 13.2 µM (active)

Compound | viability | Potency
O=C(O)c1ccc(-n2nc(-c3ccccc3O)nc2-c2ccccc2O)cc1 |  | 20.9 µM (active)
CC1CC2C3CCC4=CC(=O)C=C[C@]4(C)[C@@]3(F)[C@@H](O)C[C@]2(C)[C@@]1(O)C(=O)CO (stereo not given in full) | 113% (inactive) | 
NC(=O)c1cccnc1 | 106% (inactive) | 
CC1=C(C(=O)O)N2C(=O)[C@@H](NC(=O)C(N)c3ccccc3)[C@H]2SC1 (stereo not given in full) | 113% (inactive) | 
Cc1noc(NS(=O)(=O)c2ccc(N)cc2)c1C | 105% (inactive) | 
Cc1c(-c2ccc(O)cc2)n(Cc2ccc(OCCN3CCCCCC3)cc2)c2ccc(O)cc12 | 106% (inactive) | 
C[C@@H]1CN(c2c(F)c(N)c3c(=O)c(C(=O)O)cn(C4CC4)c3c2F)C[C@H](C)N1 | 105% [at 23.2 µM] (inactive) | 
NC(=O)N1c2ccccc2CC(=O)c2ccccc21 | 106% (inactive) | 
N=C(N)c1ccc(OCCCCCOc2ccc(C(=N)N)cc2)cc1 |  | 14.8 µM (active)
O=c1oc2c(O)c(O)cc3c(=O)oc4c(O)c(O)cc1c4c23 | 118% (inactive) | 
CCC(=O)O[C@]1(C(=O)CCl)[C@@H](C)C[C@H]2[C@@H]3CCC4=CC(=O)C=C[C@]4(C)[C@@]3(F)[C@@H](O)C[C@@]21C | 88.3% (inactive) | 
Cc1ccnc2c1NC(=O)c1cccnc1N2C1CC1 | 119% (inactive) | 
CC(C)C[C@H](NC(=O)[C@H](CCc1ccccc1)NC(=O)CN1CCOCC1)C(=O)N[C@@H](Cc1ccccc1)C(=O)N[C@@H](CC(C)C)C(=O)[C@@]1(C)CO1 |  | 0.0132 µM (active)
Cc1cc(NS(=O)(=O)c2ccc(N)cc2)no1 | 128% (inactive) | 
O=NN(CCCl)C(=O)NC1CCCCC1 | 124% (inactive) | 
CCCCc1oc2ccc(NS(C)(=O)=O)cc2c1C(=O)c1ccc(OCCCN(CCCC)CCCC)cc1 |  | 16.6 µM (active)
Cc1oc(=O)oc1CN1CCN(c2cc3c(cc2F)c(=O)c(C(=O)O)c2n3C(C)S2)CC1 (stereo not given) | 116% (inactive) | 
CNS(=O)(=O)CCc1ccc2[nH]cc(C3CCN(C)CC3)c2c1 |  | 2.64 µM (active)
COc1c(N2CCNC(C)C2)c(F)cc2c(=O)c(C(=O)O)cn(C3CC3)c12 (stereo not given) | 89% (inactive) | 
N[C@@H](Cc1ccc(O)c(O)c1)C(=O)O | 106% (inactive) | 
